# An excerpt weighted towards active compounds, which were near 10% of everything screened.
# Luciferase inh = Firefly luciferase inhibition profiling of diverse chemical library using quantitative high-throughput screening. Luciferin 4-monooxygenase (Photinus pyralis), P08659. purified P. pyralis luciferase, luminescence, biochemical. Potency, µM (highest dose often 115 µM), actives largely listed as inhibitors. actives 2.5% (n = 76,000). AID 1347043, 2019; also: nearly all actives have a fitted effect of over 65% in size
# Target sequence (P08659 whole entry, looked up): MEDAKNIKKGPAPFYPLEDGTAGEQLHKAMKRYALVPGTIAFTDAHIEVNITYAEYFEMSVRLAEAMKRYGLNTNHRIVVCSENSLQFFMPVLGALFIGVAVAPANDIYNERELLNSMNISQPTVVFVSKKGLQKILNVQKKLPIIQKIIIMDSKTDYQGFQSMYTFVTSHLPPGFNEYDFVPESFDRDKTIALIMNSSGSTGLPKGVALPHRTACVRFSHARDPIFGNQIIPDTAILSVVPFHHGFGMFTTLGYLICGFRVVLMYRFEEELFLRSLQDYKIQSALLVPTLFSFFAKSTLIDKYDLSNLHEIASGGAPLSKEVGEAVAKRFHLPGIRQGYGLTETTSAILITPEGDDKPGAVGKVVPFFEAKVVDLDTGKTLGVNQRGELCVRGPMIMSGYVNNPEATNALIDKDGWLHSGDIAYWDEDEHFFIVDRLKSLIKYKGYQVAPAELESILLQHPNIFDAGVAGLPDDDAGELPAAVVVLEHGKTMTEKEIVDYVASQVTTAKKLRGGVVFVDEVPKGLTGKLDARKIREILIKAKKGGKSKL
#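 Purified P. pyralis luciferase (10nM final) in 50mM Tris acetate pH 7.5, 10mM Mg acetate, 0.01% Tween-20, 0.05% BSA with 10uM D-luciferin and 10uM ATP. Compounds titrated qHTS. Luminescence imaged on CCD.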
# GPT2 inh = Primary qHTS assay for inhibitors of Glutamate pyruvate transaminase 2 (GPT2); Alanine aminotransferase 2 (Homo sapiens), Q8TD30; Recombinant GPT2, coupled pyruvate oxidase/HRP Amplex Red fluorescence; Potency, µM (doses to about 57.7 µM), without a hit: at the highest dose activity change, negative = inhibition, most hits filed as inhibitors; actives 0.25% (n = 100,000); also: nearly all actives have a fitted effect of over 60% in size
#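 Fluorescence of coupled pyruvate oxidase/HRP/Amplex Red system (50uM Amplex, 30 min, dark) reports pyruvate formed by GPT2. Enzyme reaction: 10ng/uL GPT2, 2mM L-alanine, 250uM a-KG, 30 min room temperature, pH 7.5; 50uM AOA control.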
# 3T3 cytotox = Cytotoxic Profiling in NIH 3T3 Cell Line of Diverse Libraries Using Quantitative High-Throughput Screening; NIH 3T3 viability, CellTiter-Glo ATP luminescence, 48-72 h; Potency, µM (series often up to 96.7 µM), without a hit: at the top dose activity change, negative = cytotoxicity, hits mostly inhibitors; actives 4.3% (n = 94,000); AID 1345082, 2018; also: nearly all actives have a fitted effect of over 55% in size
#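 Viability of NIH 3T3 cells after 48 or 72 hr compound treatment at 37 °C was assessed by CellTiter-Glo, with luminescence imaged following a 10 min room-temperature step.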
# NPR1 antag = Natriuretic polypeptide receptor (hNpr1) antagonism - Primary qHTS | actives 1.6% (n = 76,000) | Potency, µM (doses to about 46.3 µM), for the others: at the highest dose activity change, negative = inhibition, usual class: inhibitors | AID 1347048, 2019 | HEK293 hNpr1 GloSensor cGMP, ANP-stimulated luminescence | Atrial natriuretic peptide receptor 1 (Homo sapiens), P16066; calls by dose curve; also: nearly all actives have a fitted effect of over 60% in size
#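 Compound pre-incubated 30 min at room temperature on GloSensor-loaded HEK293 cells stably carrying hNpr1 and the pGS-40F cGMP biosensor. Stimulation uses hNppA at 0.1 nM final; luminescence is taken at baseline and 20 min post-agonist.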
# HEK cytotox = Cytotoxic Profiling in HEK 293 Cell Line of Diverse Libraries Using Quantitative High-Throughput Screening. actives 6.6% (n = 94,000). HEK 293 viability, ATP luminescence (CellTiter-Glo), 48-72 h. Potency, µM (series often up to 115 µM), inactives show at the highest dose activity change, negative = cytotoxicity, actives largely listed as inhibitors; also: nearly all actives have a fitted effect of over 60% in size
#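 Cytotoxicity was scored by loss of ATP-coupled luminescence (CellTiter-Glo) in HEK 293 cells. Compound treatment ran 48 or 72 hr at 37 degree Celsius, 5% CO2, 95% humidity.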
# Active calls of the source: *; i = inactive; ? = inconclusive; . = no result given; [ ] = dose if it differs, or a comment. Unless noted, calls follow the shape of the dose curve; as a rule, active = well fitted curve in the direction sought with a large enough effect; inconclusive = small, poorly fitted or top-dose-only effect, or another doubt; inactive = no such curve, though single readings can be large; an effect the other way counts as inactive or inconclusive. % is scaled to controls: 0 for no effect and ±100 for the full control effect; potency is read from the fitted curve at half-maximal effect.
SMILES,Luciferase inh,GPT2 inh,3T3 cytotox,NPR1 antag,HEK cytotox
O=C(c1ncccc1O)N1CCCC(CCc2cccc(C(F)(F)F)c2)C1 (configuration not stated),i,-10%[11.5 µM],?,-19%,?
O=C(c1cc(F)ccc1Cl)N1CCC(n2cc(-c3nc(-c4ccccc4)no3)nn2)C1 (configuration not stated),?,i,?,13µM*,?
Cc1ccccc1S(=O)(=O)N1CCC(c2noc(-c3cccnc3)n2)C1 (configuration not stated),i,-8%,-25%,-6%,?
CCn1cc(S(=O)(=O)N[C@@H]2CN(c3ncccn3)C[C@H]2CN(C)C)cn1,i,i,-15%,-2%,i
Cc1cccc(N2CCN(C(=O)c3ccc4c(c3)N(C(=O)c3ccccc3)CC4)CC2)c1C,i,1%,32µM*,-23%,28µM*
Cc1ccc(C)c(-c2cc3c(=O)n(CCNC(=O)c4ccc(C#N)cc4)ccn3n2)c1,i,i,?,-23%,13µM*
O=C1Nc2ccccc2CC12CCCN2C1CCCCC1 (configuration not stated),.,2%[88.5 µM],?,.,?
CNC(=O)c1noc([C@@H]2CC(F)(F)CN2C(=O)CCC2CCCC2)n1,i,-9%,i,6%,i
Nc1ccc2c(N3CCCCC3)ncnc2c1,i,-16%,-21%,-5%,-18%
O=C(Cc1ccccn1)NCCNC(=O)c1ccc(-c2cncnc2)cc1,.,.,?,.,89µM*
CC(=O)N1CCN(c2nc3c(s2)CC(C(=O)Nc2ccc(F)c(Cl)c2)CC3)CC1 (configuration not stated),i,-9%,20µM*,?,7.9µM*
CC1Oc2ccc(NS(=O)(=O)c3ccc(Cl)cc3)cc2CN(Cc2ccccc2F)C1=O (configuration not stated),i,i,35µM*,?,?
COc1cccc(-c2cc(C(=O)N3CCC(C#N)CC3)c3cnn(C)c3n2)c1,.,.,-23%,.,-21%
CN(C)c1ccc(CN2CCCC3(C2)C(=NC2CCCCC2)NC(=O)N3c2cc(F)cc(F)c2)cc1 (configuration not stated),.,i,?,.,79µM*
C#CCNC(=O)[C@@H]1Cc2cn(Cc3ccncc3)c3cccc(c23)[C@H](CC(C)C)N1,i,?,89µM*,-10%[70.6 µM],45µM*
Cc1ccc(Nc2ccnc(N3CC4CCC(C3)N4CC(F)(F)F)n2)cc1,.,?,28µM*,.,40µM*
COc1ccc(CCNC(=O)c2ccc(Cn3ccn4nc5c(c4c3=O)CCCC5)cc2)cc1OC,i,-3%,?,?,40µM*
O=C1CO[C@H]2CN(Cc3ccccc3F)C[C@H]2N1c1ccccc1,i,i,?,-4%[70.6 µM],79µM*
O=C(c1cc(F)ccc1F)N1CCN(C(=O)c2nnn3c2COC(c2ccc(Cl)cc2)C3)CC1 (configuration not stated),i,3%,-25%,?,35µM*
O=c1[nH]c(C2CCCN(CC3CCCC3)C2)nc2ccc(F)cc12 (configuration not stated),i,i,40µM*,0%,32µM*
Cc1cc2c(Nc3cccnc3)nc(-c3c(C)noc3C)cc2[nH]1,i,5%[88.5 µM],?,-12%[70.6 µM],?
COc1ccc(-c2cc(C(=O)NC3CC3)c3c(C)nn(-c4ccccc4)c3n2)cc1,.,i,22µM*,.,?
COc1ccc(C2=NOC3(CCCN([S+](=O)([O-])c4cccc(OC)c4)C3)C2)cc1 (configuration not stated),.,i,-26%,.,?
COCCn1cc(C(=O)NC2CCCc3c2[nH]c2ccccc32)c2ccccc2c1=O (configuration not stated),i,?,?,-6%,45µM*
COCCOc1ccc2c(n1)CCN(C(=O)Nc1ccccc1C)C2,?,i,-6%,1%,7%
SMILES,Luciferase inh,GPT2 inh,3T3 cytotox,NPR1 antag,HEK cytotox
C#CCNC(=O)C1CCN(c2nc3ncccc3o2)CC1,.,0%[88.5 µM],-17%[138 µM],.,i
O=C(NCCNC(=O)C1CCCC1)c1ccc(-c2cncnc2)cc1,.,.,-8%,.,2%
c1ccc2oc(CN3Cc4[nH]cnc4C[C@H]3c3nc(-c4ccc5c(c4)OCO5)no3)cc2c1,?,-5%,-14%,-2%,-30%
Cc1occc1C(=O)N1CCC(N2CCCC(C(=O)NCc3ccccn3)C2)CC1 (configuration not stated),i,i[11.5 µM],4%,3%,4%
CCCN(Cc1cccc(OC)c1)C(=O)C(c1cccnc1)N1CCOCC1 (configuration not stated),i,-10%,-18%,-13%,-7%
COc1ccc(NC(=O)C2(C)CCc3cnc(NCc4ccccc4)nc32)cn1 (configuration not stated),i,-3%[88.5 µM],13µM*,-1%[70.6 µM],?
CC(C)[C@@H]1CN(C(=O)c2cc(N3CCCCC3)ccc2Cl)C[C@H]1N(C)C,i,-21%,?,0%,40µM*
COc1ccc(CN2CCc3nc(C(=O)Nc4ccccc4)oc3CC2)cc1,20µM*,-15%[88.5 µM],?,25µM*,?
CC(=O)Nc1ccccc1-c1cn(C)c(=O)n2cc(COc3ccc(Cl)cc3)nc12,i,-28%[88.5 µM],100µM*,-4%[70.6 µM],?
CC1(C)[C@H]2CC[C@@H](CNC(=O)c3ccc(Cl)nc3)[C@@H]1C2,i,-3%[88.5 µM],79µM*,-7%[70.6 µM],?
COc1ccccc1Nc1ccnc(N2CCCC(C(=O)NCc3cccs3)C2)n1 (configuration not stated),.,2%,32µM*,.,?
O=C(Cc1ccccc1)NC1CCCc2c1[nH]c1ccccc21 (configuration not stated),i,i,22µM*,-1%,?
COc1ccccc1-c1cccc(CN2CCC(NC(=O)c3ccccc3)CC2)c1,.,-12%,?,.,?
Cc1cc2c(-c3cccc(S(C)(=O)=O)c3)nc(-c3c(C)noc3C)cc2[nH]1,i,-10%[88.5 µM],8.9µM*,?,?
CC1(CCCCc2ccccc2)COc2ccc(C(=O)NC3CCC(O)CC3)cc2N1 (configuration not stated),i,-10%[88.5 µM],79µM*,-5%[70.6 µM],71µM*
COc1ccccc1C(=O)NC1CCN(c2ccc3nnc(-c4ccccc4)n3n2)CC1,.,.,?,.,35µM*

# Screening results: PubChem, National Center for Advancing Translational Sciences (NCATS)
